Luc counter: blocks Kinase-Glo luciferase, a counter-screen artifact; Kinase-Glo luciferase, ATP luminescence, 8 min; Potency, µM (doses to about 38.3 µM), inactives show top-dose activity change, negative = inhibition, usual class: inhibitors; 200,000 tested, 0.28% active; Q27757; also: % is scaled to controls: 0 for no effect and ±100 for the full control effect; nearly all actives have a fitted effect of over 60% in size
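Kinase-Glo luciferase light output from ATP and luciferin was measured with 10 uM ATP, within the enzyme's linear range. Buffer: 50 mM imidazole pH 7.2, 50 mM KCl, 7 mM MgCl2, 0.01% Tween 20, 0.05% BSA; luminescence read after 8 min at ambient temperature.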
SMN2 splice enh: enhancers of SMN2 splice variant expression; HEK293 SMN2-luciferase splicing reporter, luminescence, 30-36 h; Potency, µM (doses to about 46.1 µM), for inactives: at the highest dose activity change, positive = activation, hits mostly activators; 210,000 tested, 2.8% active; also: % of control where 0% means no effect; nearly all actives have a fitted effect of over 55% in size
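qHTS luciferase splicing reporter: luminescence rises when SMN2 exon 7 is included in transfected HEK293 cells. Compound exposure lasted 30-36 h at 37C, with 4.5 mM final sodium butyrate as control, followed by a ONE-Glo read.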
FLuc modulator: inhibits or activates purified firefly luciferase, miR-21 counter-screen; purified FLuc, Km substrates, luminescence inhibition; Potency, µM (doses to about 57.5 µM), inactives show at the top dose activity change, negative = inhibition, usual class: inhibitors; 360,000 tested, 6.9% active; P08659;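 also: plate controls were vehicle for no effect and reference inhibitor for full effect; nearly all actives have a fitted effect of over 55% in size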
Target sequence (P08659 whole entry, looked up): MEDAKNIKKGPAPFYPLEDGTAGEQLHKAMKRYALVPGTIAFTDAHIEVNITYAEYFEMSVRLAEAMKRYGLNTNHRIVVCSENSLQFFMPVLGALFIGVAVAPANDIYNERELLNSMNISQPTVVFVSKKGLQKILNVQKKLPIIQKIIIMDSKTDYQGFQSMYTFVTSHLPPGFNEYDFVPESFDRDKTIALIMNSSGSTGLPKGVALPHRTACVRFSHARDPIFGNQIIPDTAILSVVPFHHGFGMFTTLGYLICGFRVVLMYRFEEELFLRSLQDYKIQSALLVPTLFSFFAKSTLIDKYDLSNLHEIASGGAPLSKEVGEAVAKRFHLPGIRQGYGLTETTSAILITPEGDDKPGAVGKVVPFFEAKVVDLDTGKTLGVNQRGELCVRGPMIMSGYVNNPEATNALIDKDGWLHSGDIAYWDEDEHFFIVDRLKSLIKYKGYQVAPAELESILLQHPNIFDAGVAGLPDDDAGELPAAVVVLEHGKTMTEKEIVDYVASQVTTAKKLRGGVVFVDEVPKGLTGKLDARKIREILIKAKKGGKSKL
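Purified P. pyralis luciferase, 10 nM final, with Km-level 10 uM D-luciferin and 10 uM ATP in 50 mM Tris acetate pH 7.5, 10 mM Mg acetate, 0.01% Tween-20, 0.05% BSA; 6-point qHTS titration about 60 µM downward; luminescence read.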
Rab9 prom act: activators of Rab9 promoter | 320,000 tested, 2.8% active | Huh7 Rab9 promoter-luciferase reporter, luminescence, 24 h | Potency, µM (titrated, usually from 9.22 µM), for inactives: at the highest dose activation, negative = inhibition, hits mostly activators; also: % of control where 0% means no effect; nearly all actives have a fitted effect of over 60% in size
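Rab9 promoter-driven luciferase in stably transfected Huh7 cells; 1500 cells/well rested 2 h, exposed to compound in DMSO for 24 h at 37 °C, 5% CO2. Luminescence read 10 min after adding luciferase reagent at ambient temperature.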
ELG1 genotox: genotoxicity induction in ELG1-luciferase HEK293T cells. 330,000 tested, 1.3% active. Potency, µM (top dose mostly 46 µM), without a hit: at the highest dose activity change, positive = activation, hits mostly activators. AID 504466. HEK293T ELG1-luciferase reporter, luminescence, 16 h; also: % of control where 0% means no effect; nearly all actives have a fitted effect of over 60% in size
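Quantitative HTS format in 1536-well plates. HEK293T ELG1-luciferase reporter cells receive test compound and are incubated 16 hr at 37 °C, 5% CO2; ONE-Glo added, 30 min room temperature, then luminescence read.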
NPC1 prom act: NPC1 promoter activation; Huh7 NPC1 promoter luciferase reporter, 24 h; Potency, µM (series often up to 9.22 µM), without a hit: at the top dose activation, most hits filed as activators; 320,000 tested, 2.4% active; also: % of control where 0% means no effect; nearly all actives have a fitted effect of over 60% in size
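Cells: Huh7 expressing luciferase under the NPC1 promoter, 1500/well. Seeded 2 h, compound added, incubated 24 h at 37 °C. Luciferase reagent, 10 min ambient, then luminescence.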
An asterisk follows results filed as active; ? = inconclusive; · = no result shown; [ ] = dose if it differs, or a comment. A selection: hits, their analogues and other compounds. The true share with any hit is near 7.5%. Calls follow the shape of the dose curve; as a rule, active = well fitted curve in the direction sought with a large enough effect; inconclusive = small, poorly fitted or top-dose-only effect, or another doubt; inactive = no such curve, though single readings can be large; an effect the other way counts as inactive or inconclusive. Potency is read from the fitted curve at half-maximal effect.

SMILES	Luc counter	SMN2 splice enh	FLuc modulator	Rab9 prom act	ELG1 genotox	NPC1 prom act
N#CCCN/N=C(/Cc1nc2ccccc2[nH]1)c1cccc(Cl)c1	-3%	0.56µM*	?	19%	0%	11%
COc1ccc(C(=O)Nc2cc(C(C)C)c(O)c(S(=O)(=O)c3ccc(Cl)cc3)c2C)cc1	·	11µM*	?	·	·	·
O=C(Nc1ccc2nn(-c3ccccc3)nc2c1)c1ccc(Br)o1	-2%	3%	1%	4%	?	3%
COc1ccccc1/C=C/C(=O)/C=C/c1ccccc1O	·	·	3.4µM*	-42%	-15%	-37%
O=C(COc1ccc(Cc2ccccc2)cc1)c1ccc(F)cc1	0%	3%	8.5µM*	24%	9%	27%
Cc1c(C)n(Cc2ccc(F)cc2)c2ccc(C(=O)N3CCN(c4ccc(F)cc4)CC3)cc12	·	·	7%	·	·	·
Cc1cc(C)c2nc3s/c(=C/c4ccccc4)c(=O)n3c2c1	-1%	-2%	?	1.3µM*	3%	?
CC(C)CC(NC(=O)C1CCC(C)CC1)C(=O)Nc1ccccc1F (stereo not drawn)	·	·	0%	-4%	6%	-42%
COc1ccc(CNC(=O)CC23CC4CC(CC(C4)C2)C3)cc1OC	·	·	15µM*	-2%	0%	-1%
O=C(c1cc2ccc3cccnc3c2[nH]1)N1CCCCC1	·	·	1.2µM*	·	·	·
COCCOC(=O)c1c(C)oc2ccc(OC(=O)c3ccco3)cc12	2%	8%	24µM*	-2%	7%	-4%
Cc1cc(OCC(=O)OCC(=O)N2CCc3ccccc3C2)ccc1Cl	·	·	-1%	-1%	7%	-2%
CCC(C)(C)c1ccc2c(c1)C(=O)c1ccccc1C2=O	-12%	?	1.7µM*	2.8µM*	?	1.6µM*
Cc1ccc(-c2csc(-c3ccncc3)n2)cc1	-2%	?	11µM*	4µM*	?	?
O=C(Nc1cccc(Br)c1)Nc1nc2c(s1)CCCCCC2	·	·	11µM*	·	·	·
CCCCCC(=O)OCCc1c(C)nc2nc[nH]n2c1=O	1%	13%	-17%	-18%	-2%	1%
O=c1c2ccccc2sn1-c1nccs1	-12%	6%	8.5µM*	-1%	-3%	1%
Cc1cc(Cl)c2oc(C(=O)N(CCO)Cc3ccccc3)c(C)c2c1	·	·	-20%	26%	?	11%
CC1CN(C(=O)Nc2ccc3snnc3c2)c2ccccc21 (stereo not drawn)	0%	?	19µM*	4%	?	-1%
CCCOc1ccc(/C=N/NC(=O)c2ccc(Cn3cc([N+](=O)[O-])cn3)o2)cc1	-2%	-5%	2.4µM*	?	?	23%
Cn1c(SCC(=O)N2CCc3ccccc32)nnc1-c1ccc(S(=O)(=O)N2CCCC2)cc1	-2%	24%[1.84 µM]	-2%	-1%	0%	-1%
Cc1cccc(CN2CCC(Oc3ccc(C(=O)N4CCCCC4)cc3)CC2)c1	·	·	0%	4%	-7%	8%
CNc1ccccc(-c2ccc3cc4c(cc3n2)OCO4)c1=O	?	·	3.4µM*	?	?	?
Cc1cccc(OCC(=O)Nc2ccc(NC(=O)c3ccccc3)cc2)c1	·	·	3%	27%	1%	10%
O=C(Nc1ccc(OC(F)(F)F)cc1)c1cc2ccccn2n1	·	·	2.7µM*	·	·	·
SMILES	Luc counter	SMN2 splice enh	FLuc modulator	Rab9 prom act	ELG1 genotox	NPC1 prom act
Cc1cc(=O)[nH]c(SCc2ccc(Cl)cc2Cl)n1	·	·	2%	-2%	-10%	1%
COc1ccc(-c2nc(=S)c3ccc4ccccc4c3[nH]2)cc1	-1%	-5%	0%	4%	2%	0%
CN(C)S(=O)(=O)c1cccc(NC(=O)c2c[nH]c3ccccc23)c1	·	·	21µM*	17%	-12%	15%
N#C/C(=C/c1cccs1)c1ccccn1	·	·	12µM*	4.5µM*	?	2.8µM*
COc1ccccc1N(C)S(=O)(=O)c1ccc(C(=O)OCC(=O)N2CCCCCC2)cc1	7%	-10%	1%	18%	-2%	-5%
Cc1ccc2nc(SCC(=O)c3cc(C)n(C)c3C)[nH]c2c1	-4%	11%	-19%	-1%	12%	6%
O=C(c1cccc(COc2cccc3ccccc23)c1)N1CCCC1	4%	22µM*	17µM*	2.5µM*	15%	?
COc1cccc(C(=O)Nc2ccc(C(F)(F)F)n(C)c2=O)c1	?	·	6µM*	2.8µM*	?	2.8µM*
CC(C)NC(=O)c1cc(-c2ccco2)on1	-7%	7%	?	?	?	?
Cc1cc(C)n(CCc2nc(-c3ccc(-c4ccccc4)cc3)cs2)n1	1%	-49%	6.7µM*	22%	?	24%
COC(=O)c1ccc(NC(=S)Nc2ccccn2)cc1	0%	11µM*	?	1.8µM*	?	2.8µM*
O=C(/C=C/c1ccc(-c2ccc(F)cc2)o1)N1CCCC1	·	·	13µM*	3.2µM*	?	2.8µM*
COc1ccc(NC(=O)N2CCc3ccccc3C2)cc1OC	·	·	?	17%	?	4%
CC1CCc2c(sc(NC(=O)Cc3ccccc3)c2C(=O)Nc2ccc(Cl)cc2)C1 (stereo not drawn)	·	0%	-1%	·	·	·
CN(C)CCCNc1c2c(nc3cc(-c4cccc(F)c4)nn13)CCC2	0%	·	1%	-2%	4%	-4%
COc1ccc(C(=O)N2CCN(C(=O)c3cc(OC)c(OC)c(OC)c3)CC2)cc1	1%	10%	7%	-6%	-4%	-4%
COc1ccc(C(=O)Nc2ccc3oc(-c4ccc5ccccc5c4)nc3c2)cc1Br	·	-7%	?	·	·	·
O=C(NCc1cccs1)c1ccc(CSc2nc3ccncc3n2Cc2cccc(F)c2)cc1	·	1%	-13%	·	·	·
CCn1nc(C)c(CCN(C)C(=O)Nc2cc(OC)c(OC)c(OC)c2)c1C	·	·	-1%	·	·	·
Cc1ccc(Nc2c(-c3ccc(N4CCOCC4)cc3)nc3ncccn23)c(C)c1	-2%	1%	19µM*	-4%	-2%	0%
Cc1ccc(-c2nc(C=Nc3ccccc3)c(O)o2)cc1	8%	·	9.5µM*	?	?	18%
CC(=O)Nc1ccc(-c2cc(N)n(-c3ccccc3)n2)cc1	·	·	9.5µM*	3.2µM*	?	2.2µM*
Cc1ccc2c(=O)cc(CSc3ncn[nH]3)[nH]c2c1C	·	·	-12%	·	·	·
O=C(O)c1cccc(C(=O)Nc2cccc(NC(=O)C3CCCO3)c2)c1 (stereo not drawn)	-7%	·	2.1µM*	22%	-6%	20%
NC(=O)NC(=O)COC(=O)[C@H](Cc1ccccc1)NC(=O)c1cccs1	-3%	-10%	5%	-2%	-10%	2%
COc1cccc(NC(=O)CSc2nc3c([nH]c4ccccc43)c(=O)n2-c2ccccc2)c1	·	·	5%	·	·	·

Screening data deposited in PubChem BioAssay by National Center for Advancing Translational Sciences (NCATS).
